These results are taken from PubChem BioAssay (NCI).

Among the test systems are HCT-15 colon; HT29 colon; SNB-75 CNS; SNB-19 CNS; U251 CNS; PC-3 prostate; SK-MEL-5 melanoma; UACC-62 melanoma; LOX IMVI melanoma; SK-MEL-28 melanoma; SK-MEL-2 melanoma; EKVX NSCLC; SN12C renal; UO-31 renal; TK-10 renal; ACHN renal; CAKI-1 renal; A498 renal; CCRF-CEM leukemia; MOLT-4 leukemia.
Test in all cases: NCI-60 one-dose screen, 48 h (100 = growth as untreated, 0 = no growth, -100 = all killed)
What all share (conditions): 10 µM unless noted

Compounds without any hit were thinned out: in the full panel of roughly 83,000, 20% have a hit.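 Percent growth is the endpoint: 0 to 100 indicates growth inhibition (40 means 60% inhibition), 0 means no net growth, and negative values indicate cell death.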 A number with no mark means an inactive call. Calls of active or inactive are those of the source. Rule for the calls: active = growth percent below 10; inactive = the rest.

Consider `CNc1nc2ncc(-c3c(C)noc3C)cc2n1Cc1ccccc1`, for which the growth in the assay on HCT-15 colon was 51.2%; with HT29 colon it was 31.8%; in the assay with SNB-75 CNS it was 0.561% (active); in the assay with SNB-19 CNS, 59.3%; with U251 CNS it was 61%; in the assay with PC-3 prostate, 32.2%. In addition, the growth was 47.9% in the assay on SK-MEL-5 melanoma; 17% in the assay with UACC-62 melanoma; 32.5% in the assay with LOX IMVI melanoma; 57.4% in the assay on SK-MEL-28 melanoma; 67.4% with SK-MEL-2 melanoma; 62.6% in the assay with EKVX NSCLC. The growth with SN12C renal is 71.1%; with UO-31 renal, 21.3%; in the assay with TK-10 renal it was 24.3%; in the assay on ACHN renal, 42.1%; in the assay on CAKI-1 renal, 36.7%; in the assay on A498 renal, 0.868% (active). Also, the growth was 50.5% in the assay with CCRF-CEM leukemia and 48.9% in the assay with MOLT-4 leukemia.

Take `CNC(=O)c1cc(Oc2ccc3nc(NC(=O)NC(C)C)sc3c2)ccn1`: the growth with HCT-15 colon was 55.9%; in the assay with HT29 colon, 33.3%; with SNB-75 CNS it was 93.9%; in the assay on SNB-19 CNS it was 82.3%; with U251 CNS, 51.6%; in the assay on PC-3 prostate, 70.1%. The growth was 65.3% in the assay on SK-MEL-5 melanoma; 68.6% in the assay with UACC-62 melanoma; 68.8% in the assay on LOX IMVI melanoma; 85.8% in the assay with SK-MEL-28 melanoma; 89.9% with SK-MEL-2 melanoma; 93.7% in the assay on EKVX NSCLC. In addition, the growth in the assay with SN12C renal was 86.3%; with UO-31 renal it was 79.2%; in the assay on TK-10 renal it was 88.6%; in the assay on ACHN renal, 94%; with CAKI-1 renal it was 91.9%; with A498 renal, 51.4%. The growth was 64.4% in the assay on CCRF-CEM leukemia and 40.7% in the assay with MOLT-4 leukemia.

`COc1cccc(/C=C/C(=O)/C=C(/C=C/c2cccc(OC)c2OC)OB(F)F)c1OC`: the growth in the assay on HCT-15 colon is 29.4%; with HT29 colon, 49.2%; with SNB-75 CNS it was 65.8%; in the assay on SNB-19 CNS, 77.7%; with U251 CNS, 36.4%; in the assay on PC-3 prostate it was 57.9%. Besides, the growth in the assay with SK-MEL-5 melanoma was 93.4%; with UACC-62 melanoma it was 42.4%; in the assay with LOX IMVI melanoma, 18.2%; in the assay on SK-MEL-28 melanoma it was 50.7%; in the assay on SK-MEL-2 melanoma, 110%; with EKVX NSCLC, 87.7%. Also, the growth with SN12C renal was 43%; in the assay on UO-31 renal it was 37.8%; in the assay with TK-10 renal, 68%; in the assay on ACHN renal, 19.6%; in the assay on CAKI-1 renal, 35.8%; with A498 renal it was 122%. For the same compound, the growth in the assay with CCRF-CEM leukemia is 7.53% (active); in the assay with MOLT-4 leukemia, 9.58% (active).

On to `CC(=O)/C(Br)=C/c1ccc(Br)o1`, for which the growth in the assay with HCT-15 colon was 65.8%; in the assay with HT29 colon it was 62.4%; with SNB-75 CNS, 92.6%; in the assay with SNB-19 CNS, 87.8%; in the assay with U251 CNS it was 80.4%; in the assay on PC-3 prostate it was 80.8%. In addition, the growth was -0.755% (active) in the assay with SK-MEL-5 melanoma; 85.9% in the assay with UACC-62 melanoma; 38.7% in the assay on LOX IMVI melanoma; 60.8% in the assay on SK-MEL-28 melanoma; 99.2% in the assay on SK-MEL-2 melanoma; 105% in the assay on EKVX NSCLC. The growth in the assay with SN12C renal was 73.5%; in the assay with UO-31 renal, 52.7%; in the assay on TK-10 renal, 71.5%; with ACHN renal it was 60.1%; in the assay on CAKI-1 renal, 26.1%; in the assay with A498 renal, 105%. For the same compound, the growth is -31% (active) with CCRF-CEM leukemia and -15.4% (active) in the assay with MOLT-4 leukemia.

As to `C=CCn1c(SCC(=O)Nc2ccc(C(=O)/C=C/c3cc(OC)c(OC)c(OC)c3)cc2)nnc1-c1cc(-c2ccc(S(N)(=O)=O)cc2)nc2ccccc12`, the growth in the assay with HCT-15 colon is 97.7%; in the assay on HT29 colon, 98.1%; in the assay with SNB-75 CNS it was 77.2%; with SNB-19 CNS, 74.2%; in the assay with U251 CNS it was 58.9%; with PC-3 prostate, 84.1%. Moreover, the growth with SK-MEL-5 melanoma was 87.6%; in the assay on UACC-62 melanoma, 74.7%; in the assay with LOX IMVI melanoma, 73%; with SK-MEL-28 melanoma, 103%; in the assay on SK-MEL-2 melanoma, 100%; with EKVX NSCLC, 100%. Besides, the growth with SN12C renal is 90.3%; in the assay with UO-31 renal, 77.1%; with TK-10 renal, 141%; in the assay on ACHN renal, 93.8%; in the assay on CAKI-1 renal it was 72.2%; in the assay with A498 renal, 97%. Further, the growth in the assay on CCRF-CEM leukemia was 29.5%; with MOLT-4 leukemia it was 59.7%.

As to `CCN(CC)CCCNC(=O)c1c2c(n3ccccc13)C(=O)c1ncccc1C2=O`, the growth in the assay on HCT-15 colon was -73.6% (active); with HT29 colon, -28.5% (active); in the assay with SNB-75 CNS, -87.2% (active); with SNB-19 CNS, -71.3% (active); in the assay on U251 CNS it was -83.8% (active); with PC-3 prostate it was -19.8% (active). Besides, the growth with SK-MEL-5 melanoma is -99.2% (active); in the assay on UACC-62 melanoma, -53.8% (active); with LOX IMVI melanoma it was -71.2% (active); with SK-MEL-28 melanoma it was 22.8%; with SK-MEL-2 melanoma, -55.3% (active); with EKVX NSCLC, -84.5% (active). Also, the growth was -56% (active) in the assay with SN12C renal; -19.8% (active) in the assay with UO-31 renal; -0.124% (active) in the assay on TK-10 renal; -34.5% (active) with ACHN renal; 11.8% in the assay with CAKI-1 renal; -73% (active) in the assay on A498 renal. Further, the growth with CCRF-CEM leukemia was -36.2% (active); with MOLT-4 leukemia, -40.6% (active).

`CCN(CC)CCCNc1cc(OC)cc2cccnc12`: the growth in the assay with HCT-15 colon is 99.7%; with HT29 colon it was 91.6%; in the assay with SNB-75 CNS it was 111%; with SNB-19 CNS it was 109%; in the assay on U251 CNS it was 94.8%; in the assay with PC-3 prostate, 93.8%. The growth was 95.3% with SK-MEL-5 melanoma; 110% in the assay on UACC-62 melanoma; 97.2% in the assay with LOX IMVI melanoma; 126% with SK-MEL-28 melanoma; 109% in the assay with SK-MEL-2 melanoma; 107% in the assay with EKVX NSCLC. Moreover, the growth with SN12C renal was 97.7%; in the assay on UO-31 renal, 91.6%; in the assay on TK-10 renal it was 109%; in the assay on ACHN renal, 110%; with CAKI-1 renal, 103%; in the assay with A498 renal, 81.5%. Besides, the growth is 114% in the assay on CCRF-CEM leukemia and 104% with MOLT-4 leukemia.
